{"source": "PubChem BioAssay (NCATS)", "key": {"[1]": {"assay": "P-glycoprotein substrates identified in KB-3-1 adenocarcinoma cell line, qHTS therapeutic library screen (AID 1346986); note: nearly all actives have a fitted effect of over 60% in size", "outline": "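Using luminescence to quantify ATP, parental and P-gp-overexpressing KB cells were compared after 72 h compound titration. KB-8-5-11 was also run with the P-gp inhibitor tariquidar.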"}, "[2]": {"assay": "P-glycoprotein substrates identified in KB-8-5-11 adenocarcinoma cell line, qHTS therapeutic library screen (AID 1346987); note: nearly all actives have a fitted effect of over 65% in size; for activity change, negative = cytotoxicity: series mostly up to about 44 µM", "outline": "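Human cervical adenocarcinoma KB-8-5-11 cells, selected in colchicine to over-express P-gp and assayed without it, were exposed for 72 h to titrated compounds. An ATP-based luminescent viability signal gave AC50.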"}}, "note": "Results filed as inconclusive are left out. A call without a number means that no potency is given here. Values without a mark were called inactive. Activity calls are given as the source filed them. Calls come from the whole dose curve; as a rule, active = well fitted curve in the direction sought with a large enough effect; inconclusive = small, poorly fitted or top-dose-only effect, or another doubt; inactive = no such curve, though single readings can be large; an effect the other way counts as inactive or inconclusive. Where a SMILES comes first, the peptide text is derived from it. [ ]: non-standard residue; d: D form. ξ: configuration not given here. ξPhe(βξ-Me) = CC(c1ccccc1)C(N)C(=O)O; GABA = NCCCC(=O)O", "data": [{"smiles": "COc1cc([C@H]2OC[C@]3(OC(C)=O)[C@@H](c4ccc(O[C@@H]5O[C@H](CO)[C@@H](O)[C@H](O)[C@H]5O)c(OC)c4)OC[C@H]23)ccc1O", "values": [{"measurement": "Potency", "setting": "[1]", "value": "inactive"}, {"measurement": "Potency", "setting": "[2]", "value": "inactive"}]}, {"smiles": "C=CC(C)(C)O[C@@H]1O[C@H](CO[C@@H]2OC[C@](O)(CO)[C@H]2O)[C@@H](O)[C@H](O)[C@H]1O", "values": [{"measurement": "Potency", "setting": "[1]", "value": "inactive"}, {"measurement": "Potency", "setting": "[2]", "value": "inactive"}]}, {"smiles": "C[C@@H]1C[C@H]2[C@@H]3CCC4=CC(=O)C=C[C@]4(C)[C@@]3(F)[C@@H](O)C[C@]2(C)[C@@]1(O)C(=O)COP(=O)(O)O", "values": [{"measurement": "Potency", "setting": "[1]", "value": "inactive"}, {"measurement": "Potency", "setting": "[2]", "value": "inactive"}]}, {"smiles": "C=CC(C)(O)CC/C=C(\\C)C(=O)OC1CC2(C(=O)O)CCC3(C)C(=CCC4C5(C)CCC(OC6OC(COC7OCC(O)C(O)C7O)C(O)C(OC7OCC(O)C(O)C7O)C6OC6OC(CO)C(O)C(O)C6OC6OCC(O)C(O)C6O)C(C)(C)C5CCC43C)C2CC1(C)C", "note": "(stereo unspecified)", "values": [{"measurement": "outcome", "setting": "[1]", "value": "inactive [at 9.29 µM]"}, {"measurement": "outcome", "setting": "[2]", "value": "inactive [at 9.29 µM]"}]}, {"smiles": "CC(C)=CCCC1(C)Oc2cc3c(c4c2C2C(O4)C(C)(O)CCC21)CN(C(CCC(=O)O)C(=O)O)C3=O", "note": "(stereo unspecified)", "values": [{"measurement": "Potency", "setting": "[1]", "value": "inactive"}, {"measurement": "Potency", "setting": "[2]", "value": "inactive"}]}, {"smiles": "CC(C)CC1NC(=O)C(C(C)c2ccccc2)NC(=O)C(C(C)C)NC(=O)C(C)NC(=O)CCCNC(=O)C(Cc2c[nH]c3ccccc23)NC(=O)C(C)NC1=O", "note": "(stereo not drawn) (cyclo([GABA]AV[ξPhe(βξ-Me)]LAW); configuration not given here)", "values": [{"measurement": "Potency", "setting": "[1]", "value": "inactive"}, {"measurement": "Potency", "setting": "[2]", "value": "inactive"}]}, {"smiles": "O=C(O)[C@H]1CCCC[C@H]1C(=O)N1CCc2ccccc2[C@H]1CN1C(=O)c2ccccc2C1=O", "values": [{"measurement": "Potency", "setting": "[1]", "value": "inactive"}, {"measurement": "Potency", "setting": "[2]", "value": "inactive"}]}, {"smiles": "C[C@@H]1O[C@@H](O[C@@H]2[C@@H](O)[C@H](O[C@@H]3[C@@H](O)[C@@H](O)[C@H](O[C@H]4[C@H](OC(=O)[C@]56CCC(C)(C)C[C@H]5C5=CCC7[C@@]8(C)C[C@H](O)[C@H](O[C@@H]9O[C@@H](C)[C@H](O)[C@@H](O)[C@H]9O)[C@@](C)(CO)C8CC[C@@]7(C)[C@]5(C)C[C@H]6O)O[C@H](C)[C@H](O)[C@@H]4O)O[C@H]3C)OC[C@H]2O)[C@H](O)[C@H](O)[C@H]1O", "note": "(stereo partly specified)", "values": [{"measurement": "outcome", "setting": "[1]", "value": "inactive [at 9.29 µM]"}, {"measurement": "activity change, negative = cytotoxicity", "setting": "[2]", "value": "4.66% [at 9.29 µM]"}]}, {"smiles": "CC(C)[C@@H](C)/C=C/[C@@H](C)[C@H]1CC[C@H]2C3=CC=C4C[C@@H](O)CC[C@]4(C)[C@H]3CC[C@]12C", "values": [{"measurement": "Potency", "setting": "[1]", "value": "inactive"}, {"measurement": "Potency", "setting": "[2]", "value": "inactive"}]}, {"smiles": "CC(C)c1nc(N(C)S(C)(=O)=O)nc(-c2ccc(F)cc2)c1/C=C/[C@@H](O)C[C@@H](O)CC(=O)O", "values": [{"measurement": "Potency", "setting": "[1]", "value": "inactive"}, {"measurement": "Potency", "setting": "[2]", "value": "inactive"}]}, {"smiles": "CO[C@@H]1CC[C@H](OC[C@]2(COC(=O)c3ccc(C)[nH]3)[C@H](OC(C)=O)CC[C@@]3(C)[C@@H]4CC=C(C)[C@@H](C5=C(O)C(=O)OC5O)[C@]4(C)CC[C@@H]32)O[C@H]1C", "note": "(stereo partly specified)", "values": [{"measurement": "Potency", "setting": "[1]", "value": "inactive"}, {"measurement": "Potency", "setting": "[2]", "value": "inactive"}]}, {"smiles": "C[C@@H]1O[C@@H](O[C@H]2[C@H](O[C@H]3[C@H](O[C@H]4CC[C@@]5(C)C(CC[C@]6(C)C5CC=C5[C@@H]7CC(C)(C(=O)O)C[C@@H](O)[C@]7(C)CC[C@]56C)[C@@]4(C)CO)O[C@H](C(=O)O)[C@@H](O)[C@@H]3O)O[C@H](CO)[C@H](O)[C@@H]2O)[C@H](O)[C@H](O)[C@H]1O", "note": "(stereo partly specified)", "values": [{"measurement": "outcome", "setting": "[1]", "value": "inactive [at 9.29 µM]"}, {"measurement": "activity change, negative = cytotoxicity", "setting": "[2]", "value": "7.09% [at 9.29 µM]"}]}, {"smiles": "CC(CCC1C(C(=O)O)=CC(=O)CC1(C)C)O[C@@H]1O[C@H](CO)[C@@H](O)[C@H](O)[C@H]1O", "note": "(stereo partly specified)", "values": [{"measurement": "Potency", "setting": "[1]", "value": "inactive"}, {"measurement": "Potency", "setting": "[2]", "value": "inactive"}]}, {"smiles": "CNC(=O)[C@H]1O[C@@H](n2cnc3c(NCc4ccc(N)c(I)c4)ncnc32)[C@H](O)[C@@H]1O", "values": [{"measurement": "outcome", "setting": "[1]", "value": "inactive [at 9.29 µM]"}, {"measurement": "outcome", "setting": "[2]", "value": "inactive [at 9.29 µM]"}]}, {"smiles": "C/C=C1/[C@H](O[C@@H]2O[C@H](CO)[C@@H](O)[C@H](O)[C@H]2O)OC=C(C(=O)OC)[C@H]1CC(=O)O[C@@H]1O[C@H](CO)[C@@H](O)[C@H](O)[C@H]1O", "values": [{"measurement": "Potency", "setting": "[1]", "value": "inactive"}, {"measurement": "Potency", "setting": "[2]", "value": "inactive"}]}, {"smiles": "O=C(O)CCc1cccc(O[C@@H]2O[C@H](CO)[C@@H](O)[C@H](O)[C@H]2O)c1O", "values": [{"measurement": "Potency", "setting": "[1]", "value": "inactive"}, {"measurement": "Potency", "setting": "[2]", "value": "inactive"}]}, {"smiles": "OCC1=CC[C@@H]2C=CO[C@@H](O[C@@H]3O[C@H](CO)[C@@H](O)[C@H](O)[C@H]3O)[C@H]12", "values": [{"measurement": "Potency", "setting": "[1]", "value": "inactive"}, {"measurement": "Potency", "setting": "[2]", "value": "inactive"}]}, {"smiles": "CC(=O)O[C@H]1C[C@@H]2[C@]3(CC[C@]4(C)[C@@H](C5(C)CCC(C(C)(C)O)O5)[C@@H](O)C[C@@]24C)C[C@@]32CC[C@H](O[C@@H]3OC[C@@H](O)[C@H](O)[C@H]3O)C(C)(C)[C@H]12", "note": "(stereo partly specified)", "values": [{"measurement": "Potency", "setting": "[1]", "value": "inactive"}, {"measurement": "Potency", "setting": "[2]", "value": "inactive"}]}]}
